Source: PubChem BioAssay (NCATS)
Records with an inconclusive call do not appear. The source made the active and inactive calls. Calls come from the whole dose curve; as a rule, active = well fitted curve in the direction sought with a large enough effect; inconclusive = small, poorly fitted or top-dose-only effect, or another doubt; inactive = no such curve, though single readings can be large; an effect the other way counts as inactive or inconclusive.

Columns and labels:
[1] = tested on: Zika virus NS2B-NS3 protease (unlinked complex); test: Primary screen GU Rhodamine qHTS for Zika virus inhibitors: Unlinked NS2B-NS3 protease assay (AID 1347159); note: nearly all actives have a fitted effect of over 60% in size; note: potency is the fitted concentration of half-maximal effect
Method in brief: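 A qHTS format was used, with compound concentrations ranging up to 114 microM. Each compound was preincubated with 25 nM NS2B-NS3 protease, and the substrate was then added at 1.5 microM. Curves were fitted with a 4-parameter Hill model.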

[2] = tested on: Zika virus NS2B-NS3 protease (linked construct); test: Primary screen NINDS Rhodamine qHTS for Zika virus inhibitors (AID 1347160); note: nearly all actives have a fitted effect of over 55% in size; note: potency is the fitted concentration of half-maximal effect
Method in brief: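 Kinetic fluorescence (Ex 480 nm, Em 540 nm) over 15 min with 1.5 microM Rhodamine110 peptide and 25 nM linked protease.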

[3] = target: Calcium and integrin-binding protein 1 (Homo sapiens) (UniProt Q99828); test: Primary qHTS for Identification of Calcium Integrin Binding Protein 1 (CIB1) Competitor (AID 1508620);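 note: GST tagged CIB1 binding a fluorescein labelled alphaIIb integrin peptide tracer; top concentration of the series differs between compounds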
Method in brief: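 CIB1-GST (1 uM final) and compound incubated 15 min at room temperature before adding FITC-alphaIIb peptide tracer (100 nM final). Competition for binding read by fluorescence polarization (ex 480, em 540) after another 15 min at room temperature.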

[4] = target: Glutathione peroxidase 1 (Homo sapiens) (UniProt P07203); test: Primary qHTS Assay for Inhibitors of Recombinant Selenoprotein Glutathione Peroxidase 1 (GPX1) (AID 1845191); note: nearly all actives have a fitted effect of over 65% in size; note: potency is the fitted concentration of half-maximal effect
Method in brief: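 10 nM GPX1 + cpd, 30 min RT; start w/ 1 mM GSH, 0.5 mM cumene hydroperoxide, 0.5 mM NADPH, 100 nM GR, 0.01% BSA; buffer 50 mM Tris-HCl pH 7.5, 2 mM EDTA, 150 mM NaCl; Fl 340/450, 0 & 15 min.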

[5] = target: Phospholipid hydroperoxide glutathione peroxidase GPX4 (Homo sapiens) (UniProt P36969); test: Primary qHTS Assay for Inhibitors of Recombinant Selenoprotein Glutathione Peroxidase 4 (GPX4) (AID 1845192); details: outcome: dose series up to 50 µM unless noted; note: nearly all actives have a fitted effect of over 65% in size; note: potency is the fitted concentration of half-maximal effect
Method in brief: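 NADPH consumption, followed by fluorescence at 340/450 nm between 0 and 15 min, reports GPX4 activity via coupled glutathione reductase (100 nM). Enzyme 200 nM was pre-exposed to compound 30 min; 0.5 mM cumene hydroperoxide and 1 mM GSH served as substrates.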

[6] = target: Luciferin 4-monooxygenase (Photinus pyralis) (UniProt P08659); test: Primary firefly luciferase (FLuc) qHTS assay for identification of artifact compounds. (AID 1845220); note: nearly all actives have a fitted effect of over 60% in size
Method in brief: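 FLuc 10 nM; luciferin 10 uM; ATP 10 uM; Tris-acetate pH 7.6, Mg-acetate 10 mM; 15 min RT preincubation; 5 min reaction; luminescence.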

[7] = Primary fluorescence-based thiol-reactive (MSTI) qHTS assay for identification of artifact compounds. (AID 1845221); note: nearly all actives have a fitted effect of over 65% in size; note: potency is the fitted concentration of half-maximal effect
Method in brief: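 One-hour, room-temperature, dark incubation of compound with 4 uM MSTI in PBS (pH 7.4, 2% DMSO) precedes a fluorescence read at 525 nm excitation, 598 nm emission; Hill-equation fitting yields concentration-response values.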

[8] = tested on: Nanoluciferase (engineered Oplophorus gracilirostris luciferase); test: Primary Nanoluciferase (NLuc) qHTS assay for identification of artifact compounds. (AID 1845222);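 note: NLuc secreted into diluted conditioned medium of S16 cells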
Method in brief: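 NLuc from S16 cell medium (1:55) plus test compounds, 15 min, room temperature. Luminescence after Nano-Glo (1:100) addition, 5 min.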

C33A = test: Primary qHTS to identify gynecologic anti-cancer compounds using libraries of approved drugs and bioactive compounds (AID 1345084); details: Gynecologic cancer cell panel viability, ATPlite luminescence, 48 h; series mostly up to 57.5 µM; note: nearly all actives have a fitted effect of over 55% in size
Method in brief: (§1)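 In this quantitative HTS, cell killing is estimated from loss of ATP-dependent luciferase light. Cells see five compound concentrations over a 48 h exposure.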

CASKI = test: as above; details: Gynecologic cancer cell panel viability, ATPlite luminescence, 48 h; series mostly up to 57.5 µM
Method in brief: as §1

Es-2 = test: as above; details: Gynecologic cancer cell panel viability, ATPlite luminescence, 48 h; series mostly up to 57.5 µM
Method in brief: as §1

HeLa = test: as above; details: Gynecologic cancer cell panel viability, ATPlite luminescence, 48 h; series mostly up to 57.5 µM
Method in brief: as §1

Hek293T = test: as above; details: Gynecologic cancer cell panel viability, ATPlite luminescence, 48 h, control line for the selectivity index; series mostly up to 57.5 µM
Method in brief: as §1

JEG-3 = test: as above; details: Gynecologic cancer cell panel viability, ATPlite luminescence, 48 h; series mostly up to 57.5 µM
Method in brief: as §1

OV90 = test: as above; details: Gynecologic cancer cell panel viability, ATPlite luminescence, 48 h; series mostly up to 57.5 µM
Method in brief: as §1

Tov-21-G = test: as above; details: Gynecologic cancer cell panel viability, ATPlite luminescence, 48 h; series mostly up to 57.5 µM
Method in brief: as §1

PA-1 = test: as above; details: Gynecologic cancer cell panel viability, ATPlite luminescence, 48 h; series mostly up to 57.5 µM
Method in brief: as §1

Tov112D = test: as above; details: Gynecologic cancer cell panel viability, ATPlite luminescence, 48 h; series mostly up to 57.5 µM
Method in brief: as §1

[9] = Primary qHTS for inhibitors of nuclear receptor binding SET domain protein 2 (NSD2) in an isogenic RCH-ACV NSD2 p.E1099K mutant (9B) (AID 1645876); note: potency is the fitted concentration of half-maximal effect; nearly all actives have a fitted effect of over 70% in size
[10] = Primary qHTS for inhibitors of nuclear receptor binding SET domain protein 2 (NSD2) in an RCH-ACV wild type WT cells (2C) (AID 1645877); note: potency is the fitted concentration of half-maximal effect; nearly all actives have a fitted effect of over 70% in size

Measured: Potency

Sequence of Calcium and integrin-binding protein 1 (Homo sapiens) (Q99828 whole entry, looked up): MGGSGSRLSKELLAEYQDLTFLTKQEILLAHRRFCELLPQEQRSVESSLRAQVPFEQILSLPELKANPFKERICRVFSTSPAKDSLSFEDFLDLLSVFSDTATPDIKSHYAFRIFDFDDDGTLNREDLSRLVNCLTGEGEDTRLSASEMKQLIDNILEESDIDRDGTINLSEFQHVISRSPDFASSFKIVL
Sequence of Phospholipid hydroperoxide glutathione peroxidase GPX4 (Homo sapiens) (P36969 whole entry, looked up): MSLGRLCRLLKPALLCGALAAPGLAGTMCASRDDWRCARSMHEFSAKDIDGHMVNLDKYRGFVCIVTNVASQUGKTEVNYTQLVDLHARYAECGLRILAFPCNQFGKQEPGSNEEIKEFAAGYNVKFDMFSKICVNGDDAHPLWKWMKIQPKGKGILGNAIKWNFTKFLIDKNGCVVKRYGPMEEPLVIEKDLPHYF
Sequence of Glutathione peroxidase 1 (Homo sapiens) (P07203 whole entry, looked up): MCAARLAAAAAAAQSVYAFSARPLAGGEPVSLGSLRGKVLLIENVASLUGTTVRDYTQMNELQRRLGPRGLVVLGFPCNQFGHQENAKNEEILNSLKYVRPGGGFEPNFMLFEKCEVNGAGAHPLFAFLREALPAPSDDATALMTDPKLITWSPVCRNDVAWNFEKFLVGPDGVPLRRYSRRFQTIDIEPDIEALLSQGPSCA

C/C=C(/COC(=O)/C(C)=C/C)C(=O)OC/C=C/c1ccc(OC)cc1
not listed: PA-1 | Tov112D | [9] | [10]
inactive: all other assays above

C=C(C)[C@@H]1CC[C@]2(C(=O)O)CC[C@]3(C)C(CCC4[C@@]5(C)C[C@@H](O)[C@H](O)C(C)(C)C5CC[C@]43C)C12 (stereo not given in full)
not listed: [1] | [9] | [10]
inactive: all other assays above

CN1CCN(C(=O)c2ccc(Nc3nccc(-c4cccs4)n3)cc2Cl)CC1
active: [9] 7.28 µM | [10] 6.49 µM
not listed: JEG-3 | Tov-21-G | Tov112D
inactive: all other assays above

Cc1ccccc1C(=O)Nc1ccc(C(=O)N2CCC[C@@H](O)c3cc(Cl)ccc32)c(C)c1
not listed: [5] | [9] | [10]
inactive: all other assays above

OCC(CO)(CO)NCC(O)Cn1c2ccc(Cl)cc2c2cc(Cl)ccc21 (stereo not given)
active: [9] 20.5 µM | [10] 20.5 µM
not listed: [5]
inactive: all other assays above

O=S(=O)(c1cccc2ccccc12)n1ccc2ccc(N3CCN4CCCC4C3)cc21 (stereo not given)
active: [9] 14.5 µM | [10] 14.5 µM
not listed: [5] | [7] | PA-1
inactive: all other assays above

C[C@@H](c1nc(-c2ccc(C#N)cc2)cs1)[C@](O)(Cn1cncn1)c1cc(F)ccc1F
active: [9] 8.17 µM | [10] 11.5 µM
inactive: all other assays above

COc1ccc(C(=O)N(CCC(C)C)Cc2nc(C)c(C)n2Cc2ccccc2C)c(OC)c1
active: [9] 11.5 µM | [10] 11.5 µM
not listed: [5] | [7]
inactive: all other assays above

CC[C@H](CO)Nc1nc(Nc2cccc(-c3ccccn3)c2)c2ncn(C(C)C)c2n1
active: [10] 16.3 µM
not listed: OV90 | Tov-21-G | PA-1 | [9]
inactive: all other assays above

COc1cccc(CNC(=O)Nc2nc(-c3ccncc3)cs2)c1
active: [9] 7.28 µM | [10] 1.63 µM
not listed: [1] | [4] | [5] | HeLa
inactive: all other assays above

Cn1cnc(-c2nccc3c(=O)[nH]c(OCCCC(F)(F)F)nc23)c1
inactive: [2] | [6] | [7] | [8] | C33A | CASKI | HeLa | Tov112D
active: [9] 2.9 µM | [10] 2.58 µM | [4] 8.06 µM | [5] 22.7 µM

O=C(NCc1ccc(Oc2ccccc2)cc1)c1nc(-c2cc(Br)c(O)c(Br)c2)no1
active: [1] 2.82 µM | [2] 2.51 µM | [10] 20.5 µM | [7] 423 nM
not listed: [3] | [9]
inactive: all other assays above

O=c1c(-n2ccnn2)c[nH]n1-c1cc(N2CCOCC2)ncn1
inactive: [3] | [4] | [5]
active: [9] 20.9 µM | [10] 20.9 µM

CC(=O)N[C@@H](CC(=O)O)C(=O)N[C@@H](CCC(=O)O)C(=O)N[C@H](C(=O)N[C@@H](CC(=O)O)C(=O)Nc1ccc2c(C)cc(=O)oc2c1)C(C)C
inactive: [1] | [2] | [5] | [6] | [8] | HeLa | Hek293T | JEG-3 | OV90 | Tov112D
active: [9] 5.78 µM | [10] 5.15 µM
